Activity calls are given as the source filed them. Unless noted, how the calls were made is not given here.
Legend:
[1] = compounds binding Alexa647 anti-His antibody – biochemical, small-molecule microarray, 635 nm fluorescence, artefact control for SMM control protein annotation, primary screen (AID 1128); settings: higher = more signal;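 further: score merges feature fluorescence with signal-to-noise for each printed compound spot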
[2] = system: Human papillomavirus type 1a E7 protein (residues 1-88); test: HPV1a E7 small-molecule binders, primary screen, biochemical, small-molecule microarray, residues 1-88, 635 nm (AID 1129); settings: small-molecule microarray binding, fluorescence 635 nm; higher = more signal
[3] = molecular target: Focal adhesion kinase 1 (Homo sapiens) (UniProt Q05397); test: PTK2 protein binding on printed compound slides – biochemical, small-molecule microarray, 635/667 nm fluorescence, BSA, DTT, primary screen (AID 1130); settings: 635 nm fluorescence, higher = more signal;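 further: composite of spot emission at 667 nm and signal to noise over triplicate slides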
Focal adhesion kinase 1 (Homo sapiens), sequence (Q05397 whole entry, looked up): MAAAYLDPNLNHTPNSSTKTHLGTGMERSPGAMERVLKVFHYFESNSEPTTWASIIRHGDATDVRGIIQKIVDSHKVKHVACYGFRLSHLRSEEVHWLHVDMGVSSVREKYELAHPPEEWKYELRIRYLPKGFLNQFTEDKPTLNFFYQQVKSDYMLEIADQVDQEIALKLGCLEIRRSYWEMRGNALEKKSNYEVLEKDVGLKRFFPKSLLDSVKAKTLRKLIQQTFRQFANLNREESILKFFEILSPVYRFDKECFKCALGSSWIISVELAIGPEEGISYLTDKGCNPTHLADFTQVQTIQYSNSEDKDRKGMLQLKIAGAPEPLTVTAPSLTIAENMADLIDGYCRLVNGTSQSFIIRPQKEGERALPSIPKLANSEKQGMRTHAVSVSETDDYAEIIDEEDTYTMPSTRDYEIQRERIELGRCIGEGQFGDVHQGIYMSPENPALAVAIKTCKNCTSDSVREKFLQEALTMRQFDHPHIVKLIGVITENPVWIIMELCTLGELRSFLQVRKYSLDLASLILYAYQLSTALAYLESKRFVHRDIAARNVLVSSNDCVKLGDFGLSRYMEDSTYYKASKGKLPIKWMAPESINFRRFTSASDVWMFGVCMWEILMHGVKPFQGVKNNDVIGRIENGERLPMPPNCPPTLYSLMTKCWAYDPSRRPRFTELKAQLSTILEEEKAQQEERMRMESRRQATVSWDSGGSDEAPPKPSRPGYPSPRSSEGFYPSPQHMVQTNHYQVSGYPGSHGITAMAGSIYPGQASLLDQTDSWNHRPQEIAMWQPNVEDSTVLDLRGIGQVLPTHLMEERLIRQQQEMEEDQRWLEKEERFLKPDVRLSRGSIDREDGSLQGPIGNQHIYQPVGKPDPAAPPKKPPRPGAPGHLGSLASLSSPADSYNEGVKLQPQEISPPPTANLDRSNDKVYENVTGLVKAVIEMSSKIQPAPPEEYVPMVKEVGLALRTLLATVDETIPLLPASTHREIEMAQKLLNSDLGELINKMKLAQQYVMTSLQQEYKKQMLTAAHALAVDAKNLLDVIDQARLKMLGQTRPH

[4] = system: Fibrinogen (Alexa647-labelled); test: Alexa647-fibrinogen binding to printed small molecules – biochemical, small-molecule microarray, 635/667 nm fluorescence, artefact control for SMM control-protein annotation, profiling panel (AID 1131); settings: fibrinogen-A647 binding fluorescence, higher = more signal;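 further: z-score merges 667 nm fluorescence with per-spot signal-to-noise over triplicate slides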
[5] = molecular target: Follistatin (Homo sapiens) (UniProt P19883); test: FST protein binding to printed compounds – biochemical, small-molecule microarray, 635/667 nm fluorescence, primary screen (AID 1132); settings: 635 nm fluorescence, higher = more signal
Follistatin (Homo sapiens), sequence (P19883 whole entry, looked up): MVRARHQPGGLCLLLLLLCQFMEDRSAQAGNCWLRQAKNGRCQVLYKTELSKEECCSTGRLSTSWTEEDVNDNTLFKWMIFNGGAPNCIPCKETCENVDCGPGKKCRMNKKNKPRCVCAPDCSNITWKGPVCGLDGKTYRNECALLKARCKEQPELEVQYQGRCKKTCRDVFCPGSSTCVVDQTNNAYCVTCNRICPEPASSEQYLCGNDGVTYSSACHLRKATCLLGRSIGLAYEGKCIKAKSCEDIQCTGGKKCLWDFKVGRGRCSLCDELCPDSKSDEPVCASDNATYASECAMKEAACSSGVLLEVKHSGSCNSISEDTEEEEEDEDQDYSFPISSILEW

[6] = molecular target: Fibroblast growth factor 2 (Homo sapiens) (UniProt P09038); test: basic fibroblast growth factor binding to printed compounds – biochemical, small-molecule microarray, 635/667 nm fluorescence, primary screen (AID 1133); settings: FGF2, fluorescence 635/667, higher = more signal
Fibroblast growth factor 2 (Homo sapiens), sequence (P09038 whole entry, looked up): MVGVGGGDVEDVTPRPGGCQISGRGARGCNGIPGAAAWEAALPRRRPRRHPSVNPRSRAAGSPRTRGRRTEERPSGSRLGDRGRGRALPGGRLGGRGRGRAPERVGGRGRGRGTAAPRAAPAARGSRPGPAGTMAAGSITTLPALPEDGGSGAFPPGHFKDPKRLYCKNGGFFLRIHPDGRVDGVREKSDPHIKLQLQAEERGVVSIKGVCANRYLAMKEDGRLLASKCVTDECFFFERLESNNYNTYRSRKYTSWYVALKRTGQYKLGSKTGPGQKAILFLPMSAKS

[7] = JC-1 mitochondrial potential readout, lung cancer cells – cell-based, A549, JC-1 fluorescence, basal, 24 h, 100 nL, profiling panel (AID 1138); settings: higher = more signal;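 further: A549 lung adenocarcinoma cells under basal conditions with no added stimulus; test concentration not given here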
Lefty1 = Lefty1 protein binding to printed compounds – biochemical, small-molecule microarray, 635/667 nm fluorescence, primary screen (AID 1139); settings: fluorescence 635/667, higher = more signal
[8] = system: wheat germ agglutinin (Triticum aestivum), Alexa647-labelled; test: Alexa647-WGA lectin binding to printed small molecules – biochemical, small-molecule microarray, 635/667 nm fluorescence, artefact control for SMM control-protein annotation, profiling panel (AID 1140); settings: WGA-A647 binding, 635 nm fluorescence, higher = more signal;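 further: score merges 667 nm feature emission with signal to noise over triplicate slides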
[9] = molecular target: Luciferin 4-monooxygenase (Photinus pyralis) (UniProt P08659); test: inhibition of purified Photinus pyralis luciferase – biochemical, luminescence, purified enzyme, 2006 set, primary screen (AID 1141); settings: purified firefly luciferase, SteadyGlo luminescence, 30 min; higher = more signal, called active from +8 up or from −8 down;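 further: cell-free assay with purified firefly luciferase at 100 ng per well in PBS; test concentration not given here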
Luciferin 4-monooxygenase (Photinus pyralis), sequence (P08659 whole entry, looked up): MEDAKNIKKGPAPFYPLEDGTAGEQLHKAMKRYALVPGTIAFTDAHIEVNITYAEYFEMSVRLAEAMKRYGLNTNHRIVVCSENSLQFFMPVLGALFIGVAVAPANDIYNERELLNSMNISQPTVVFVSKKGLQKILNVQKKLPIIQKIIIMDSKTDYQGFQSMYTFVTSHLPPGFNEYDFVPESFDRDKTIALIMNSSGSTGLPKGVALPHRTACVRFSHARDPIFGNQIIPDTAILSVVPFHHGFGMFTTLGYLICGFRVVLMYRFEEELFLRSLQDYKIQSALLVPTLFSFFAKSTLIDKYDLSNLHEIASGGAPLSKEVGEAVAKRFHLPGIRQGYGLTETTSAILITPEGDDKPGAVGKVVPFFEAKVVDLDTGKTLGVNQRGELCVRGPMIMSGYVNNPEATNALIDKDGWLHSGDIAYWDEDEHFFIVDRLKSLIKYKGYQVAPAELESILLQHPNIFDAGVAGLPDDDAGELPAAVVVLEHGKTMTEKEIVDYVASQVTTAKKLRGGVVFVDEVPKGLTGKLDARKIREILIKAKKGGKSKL

[10] = system: Wnt5a (protein binding on small-molecule microarray); test: small molecules binding Wnt5a protein – biophysical, small-molecule microarray, 635/667 nm fluorescence, primary screen (AID 1142); settings: 635 nm fluorescence, higher = more signal;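 further: fluorescence read at 667 nm with signal to noise per printed feature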
[11] = ATP-based viability of Huh7 replicon cells – cell-based, CellTiter-Glo luminescence, basal, 48 h, cytotoxicity control for HCV replication inhibitor project, primary screen (AID 1143); settings: higher = more signal, called active from +8 up or from −8 down;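 further: Huh7 hepatoma cells carrying a hepatitis C replication reporter with no stimulus; test concentration not given here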
[12] = Pseudomonas biofilm growth suppression – PAO1 strain, BacTiter-Glo luminescence, LB-PBS, primary screen (AID 1144); settings: P. aeruginosa PAO1 biofilm, 12 h, higher = more signal
[13] = basal CRE-LacZ reporter activity in PC12 – cell-based, unstimulated, primary screen (AID 1145); settings: no forskolin, luminescence, 4.5 h, higher = more signal, called active from +8 up or from −8 down
[14] = forskolin-driven CRE-LacZ activity in PC12 – cell-based, CRE-LacZ reporter, forskolin-stimulated, primary screen (AID 1146); settings: luminescence, 4.5 h, higher = more signal, called active from +8 up or from −8 down;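 further: PC12 cells with 6xCRE LacZ reporter stimulated by forskolin 10 µM; beta-galactosidase reporter signal reflecting CREB driven transcription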
[15] = molecular target: Streptavidin (Streptomyces avidinii) (UniProt P22629); test: compounds binding control protein streptavidin – biophysical, small-molecule microarray, 635/667 nm fluorescence, artefact control for SMM compound annotation, primary screen (AID 1147); settings: higher = more signal;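 further: signal reflects streptavidin binding to arrayed compounds as a control protein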
Streptavidin (Streptomyces avidinii), sequence (P22629 whole entry, looked up): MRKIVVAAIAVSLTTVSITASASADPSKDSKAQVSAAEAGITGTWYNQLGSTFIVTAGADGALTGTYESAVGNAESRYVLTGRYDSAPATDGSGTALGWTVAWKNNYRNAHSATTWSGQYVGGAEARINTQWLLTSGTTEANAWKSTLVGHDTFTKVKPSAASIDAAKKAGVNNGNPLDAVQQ

[16] = probe aInhba binding on compound microarray – biochemical, small-molecule microarray, 635/667 nm fluorescence, primary screen (AID 1148); settings: higher = more signal;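 further: score merges 667nm spot fluorescence with signal-to-noise for antibody binding to printed compounds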
Torsin-1A (Homo sapiens) [17] = molecular target: Torsin-1A (Homo sapiens) (UniProt O14656); test: TOR1A wild-type binding on microarray – cell lysate, small-molecule microarray, lysate, 635/667 nm, primary screen (AID 1149); settings: COS7 hTOR1A-WT lysate, 635 nm fluorescence, higher = more signal
Torsin-1A (Homo sapiens), sequence (O14656 whole entry, looked up): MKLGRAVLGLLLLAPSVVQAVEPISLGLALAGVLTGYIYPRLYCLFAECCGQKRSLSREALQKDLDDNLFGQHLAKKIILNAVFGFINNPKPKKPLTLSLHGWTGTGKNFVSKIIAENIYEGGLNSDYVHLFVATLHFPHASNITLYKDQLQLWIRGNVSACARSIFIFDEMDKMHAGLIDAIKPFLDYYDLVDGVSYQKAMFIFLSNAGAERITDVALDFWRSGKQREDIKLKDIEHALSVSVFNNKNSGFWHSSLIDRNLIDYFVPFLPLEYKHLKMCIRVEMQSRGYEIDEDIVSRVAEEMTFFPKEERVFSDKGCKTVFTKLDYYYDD

Torsin-1A (Homo sapiens) [18] = molecular target: Torsin-1A (Homo sapiens) (UniProt O14656); test: torsin A mutant lysate binding on microarrays – cell lysate, small-molecule microarray, COS7 lysate, 635/667 nm fluorescence, primary screen (AID 1150); settings: COS7 hTOR1A mutant lysate, 635 nm fluorescence, higher = more signal;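 further: score pools 667 nm emission and signal to noise measuring lysate protein binding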
[19] = system: Sonic hedgehog protein (Shh); test: Sonic hedgehog microarray binding compounds – biochemical, small-molecule microarray, 635/667 nm fluorescence, primary screen (AID 1151); settings: 635 nm fluorescence, higher = more signal;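 further: Shh protein binding to compounds spotted on small-molecule microarray slides; score combines spot fluorescence intensity with signal-to-noise across triplicate slides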

Structure (SMILES) | composite z-score [1] | composite z-score [2] | composite z-score [3] | composite z-score [4] | composite z-score [5] | composite z-score [6] | z-score [7] | composite z-score (Lefty1) | composite z-score [8] | z-score [9] | composite z-score [10] | z-score [11] | z-score [12] | z-score [13] | z-score [14] | composite z-score [15] | composite z-score [16] | composite z-score (Torsin-1A (Homo sapiens) [17]) | composite z-score (Torsin-1A (Homo sapiens) [18]) | composite z-score [19]
C=CCOC(=O)[C@@H]1[C@H]2C(=O)O[C@H](c3ccccc3)[C@H](c3ccccc3)N2[C@H](c2ccc(OCCOC(=O)[C@H]3C[C@H]4C(=O)N[C@@H](CC(C)C)C(=O)N4[C@H]3c3cccc(OCCO)c3)cc2)[C@@]12C(=O)Nc1ccc(I)cc12 | 2.26 | 1.19 | 0.844 | 0.587 | 1.38 | 1.63 | -0.736 | 1.5 | 0.34 | -0.201 (inactive) | 0.289 | -2.48 (inactive) | -0.174 (inactive) | 0.419 (inactive) | -0.0639 (inactive) | 0.332 | 0.247 | 1 | 1.15 | 2.06
O=C(NCC(O)CO)[C@]1(CCS(=O)(=O)c2ccccc2)N=C(c2ccc(OCCCO)cc2)O[C@@H]1c1ccccc1 (stereo not given in full) | 1.14 | 1.27 | 0.516 | 0.976 | 0.866 | -0.702 | 0.439 | -1.11 | 1.54 | 0.0334 (inactive) | 0.299 | -0.084 (inactive) | 0.295 (inactive) | 0.596 (inactive) | -0.0842 (inactive) | 1.03 | -0.0567 | 0.499 | 1.48 | -1.05
C=C(C)[C@@H]1CC=C(C(O)C2C=CC3C(=O)N(Cc4ccccc4)C(=O)C3N2n2cnnc2)CC1 (stereo not given in full) | -0.087 | -0.124 | 0.0147 | 0.818 | 0.507 | -0.759 | -1.11 | 0.551 | 1.19 | 1.67 (inactive) | -0.0115 | -4.22 (inactive) | -1.38 (inactive) | 0.22 (inactive) | -0.0578 (inactive) | 0.258 | 0.0314 | 0.0146 | -0.388 | -0.408
NC(=O)NCC#Cc1ccc2c(c1)[C@]1(C(=O)N2)[C@H](C(=O)NC[C@H](O)c2ccccc2)[C@H]2C(=O)O[C@H](c3ccccc3)[C@H](c3ccccc3)N2[C@@H]1c1ccccc1OCCO | 0.441 | 1.18 | 0.32 | 0.946 | 1.05 | 0.54 | -1.17 | 0.28 | 0.25 | 0.649 (inactive) | -0.0335 | -4.25 (inactive) | -1.09 (inactive) | -0.0246 (inactive) | -0.304 (inactive) | -0.0692 | 0.0471 | -1.05 | 0.92 | 1.82
[N-]=[N+]=NCc1ccccc1C[C@@]1(C(=O)NCc2ccccc2)N=C(c2ccc(OCCCO)cc2)O[C@@H]1c1ccccc1CN=[N+]=[N-] | 1.44 | 1.17 | 0.96 | 0.915 | 0.557 | 0.0516 | 0.573 | -0.621 | 1.03 | 0.0675 (inactive) | 0.262 | -3.35 (inactive) | 0.503 (inactive) | 0.297 (inactive) | 0.448 (inactive) | 1.19 | 0.406 | 0.327 | 0.367 | -0.603
C=C[C@H](OC)[C@@H](OC(=O)Nc1ccc(SC)cc1)c1ccc(OCCO)cc1 | 3.12 | 1.22 | 0.39 | -0.332 | 0.236 | 0.453 | -1.56 | -0.444 | 0.833 | -1.94 (inactive) | 0.712 | -1.24 (inactive) | -1.2 (inactive) | 1.55 (inactive) | -0.648 (inactive) | -0.414 | -0.123 | 0.212 | 0.792 | 0.255
CC(C)NC(=O)[C@@]1(c2ccc([N+](=O)[O-])cc2)CC(=O)N(C(C)C)[C@@H]1c1ccc(CO)cc1 | 0.0052 | -0.0933 | -1.05 | -0.961 | -0.849 | -1.23 | 1.3 | -0.554 | 0.516 | -0.979 (inactive) | -0.666 | -3.49 (inactive) | -0.707 (inactive) | 0.522 (inactive) | -0.205 (inactive) | -1.26 | -0.203 | 0.592 | 1.28 | -0.502
CCCC[C@H]1OB(O)C[C@H]2C1=C(COc1ccccc1)C[C@H]1C(=O)N(Cc3ccccc3)C(=O)[C@H]12 | 0.755 | 0.692 | 0.314 | 0.817 | 0.512 | 0.291 | 0.742 | 0.872 | 0.571 | 0.258 (inactive) | -0.0155 | -1.72 (inactive) | -0.375 (inactive) | 1.13 (inactive) | -0.208 (inactive) | 1.49 | -0.0136 | -0.518 | 0.106 | 1.76
CC(C)(C)OC(=O)CC[C@@]1(C(N)=O)N=C(c2ccc(OCCCO)cc2)O[C@@H]1c1ccccc1N=[N+]=[N-] | 1.12 | 0.886 | 1.1 | 1.06 | 1.21 | 1.12 | -0.04 | 0.512 | 0.884 | -10.5 (active) | 0.672 | -0.858 (inactive) | 0.61 (inactive) | 0.204 (inactive) | -0.208 (inactive) | 1.12 | -0.0695 | 2.08 | 1.31 | -0.179
O=S(=O)(NCCCO)c1ccc(Br)cc1 | 0.309 | 0.918 | 0.0087 | -0.088 | 1.17 | 0.663 | 0.802 | -0.0569 | 0.54 | -0.0622 (inactive) | 0.191 | -1.52 (inactive) | -0.658 (inactive) | -0.198 (inactive) | -0.472 (inactive) | 0.587 | -0.024 | 0.729 | 0.783 | 0.533
COC(=O)c1c(CC[C@@H](CO)NC(=O)Nc2ncn[nH]2)oc(C(=O)Cc2ccccc2)c1C(=O)OC | 0.936 | 0.466 | 0.108 | 0.915 | 1.08 | 1.58 | -0.491 | 0.895 | 0.467 | 1.03 (inactive) | -0.0403 | 0.31 (inactive) | 0.152 (inactive) | -0.0106 (inactive) | 0.352 (inactive) | 1.36 | 0.0342 | 1.49 | 0.837 | 1.1

— PubChem BioAssay
